According to PubChem BioAssay (Tox21):
Records with an inconclusive call do not appear. The source made the active and inactive calls. Unless noted, the call rests on the fitted dose curve.

Legend:
[1] = Nuclear factor erythroid 2-related factor 2/antioxidant responsive element (Nrf2/ARE) small molecule agonists: qHTS cell viability counter screen in human keratinocytes (AID 1919968; active means well fitted curve in the direction sought with a large enough effect in the repeat runs; an effect the other way counts as inactive or inconclusive; further: nearly all actives have a fitted effect of over 55% in size)
How it was run: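 After a 5 h attachment period, ARE-reporter keratinocytes were dosed with compounds in DMSO and then cultured 23 h at 37 C. Cell viability came from CellTiter-Fluor signal read after a further 1 h.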

[2] = biological target: Gonadotropin-releasing hormone receptor (Homo sapiens) (UniProt P30968); assay: Human gonadotropin-releasing hormone receptor (GnRHR) small molecule agonists, calcium flux assay in GnRHR-HEK293 cells (AID 1920063); further: nearly all actives have a fitted effect of over 35% in size
Sequence of Gonadotropin-releasing hormone receptor (Homo sapiens) (P30968 whole entry, looked up): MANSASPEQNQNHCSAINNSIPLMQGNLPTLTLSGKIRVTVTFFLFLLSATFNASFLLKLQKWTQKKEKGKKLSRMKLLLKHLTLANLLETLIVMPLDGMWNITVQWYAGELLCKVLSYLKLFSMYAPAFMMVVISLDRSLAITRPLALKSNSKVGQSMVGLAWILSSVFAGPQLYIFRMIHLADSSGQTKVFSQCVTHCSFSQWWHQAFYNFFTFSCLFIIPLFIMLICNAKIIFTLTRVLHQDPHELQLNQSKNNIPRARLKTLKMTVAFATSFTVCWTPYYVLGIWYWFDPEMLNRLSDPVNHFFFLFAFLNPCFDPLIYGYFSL
How it was run: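 We seeded human GnRHR-expressing HEK293 cells for 18 hours, loaded them with calcium dye for an hour at 37 C, added test compounds, and recorded fluorescence intensity kinetically for three minutes.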

[3] = biological target: KiSS-1 receptor (Homo sapiens) (UniProt Q969F8); assay: Human kisspeptin (KISS1R) small molecule agonists, calcium flux assay in KISS1R-HEK293 cells (AID 1920064; active means well fitted curve in the direction sought with a large enough effect in the repeat runs; an effect the other way counts as inactive or inconclusive)
Sequence of KiSS-1 receptor (Homo sapiens) (Q969F8 whole entry, looked up): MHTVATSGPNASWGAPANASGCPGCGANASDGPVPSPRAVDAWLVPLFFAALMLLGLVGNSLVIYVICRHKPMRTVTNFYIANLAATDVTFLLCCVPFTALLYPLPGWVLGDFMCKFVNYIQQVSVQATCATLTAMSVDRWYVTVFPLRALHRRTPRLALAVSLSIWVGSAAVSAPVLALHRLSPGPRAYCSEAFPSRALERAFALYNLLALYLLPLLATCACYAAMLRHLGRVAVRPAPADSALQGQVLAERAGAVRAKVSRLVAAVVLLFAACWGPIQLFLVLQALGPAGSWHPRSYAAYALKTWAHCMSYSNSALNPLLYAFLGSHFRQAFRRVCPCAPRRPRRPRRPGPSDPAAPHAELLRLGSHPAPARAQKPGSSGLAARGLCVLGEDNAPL
How it was run: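 Kinetic calcium assay, 1 s sampling over 3 min at Ex/Em 480/540, in HEK293 cells engineered with human KISS1R; compounds delivered in DMSO after 1 h dye loading.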

[4] = G protein-coupled receptor (GPCR) small molecule agonists, calcium flux assay: HEK293 wild type cell line counter screen (AID 1920065)
How it was run: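 Calcium-sensitive dye, loaded 1 h at 37 C into cells cultured 18 h, reports compound-evoked calcium release as fluorescence (Ex/Em 480/540), measured over 3 min. Agonist mode; 15-point titrations, triplicate.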

[5] = p53 small molecule agonists, cell-based qHTS assay with human liver microsomes (AID 1963577)
How it was run: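 Compounds act here after metabolic activation: human liver microsomes and NADPH, both at 0.5 mg/mL final, were co-added to p53RE-bla cells. Incubation ran 16 h at 37 C, followed by LiveBLAzer detection.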

[6] = p53 small molecule agonists, cell-based qHTS assay with rat liver microsomes (AID 1963578)
How it was run: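 Read-out is beta-lactamase reporter fluorescence (LiveBLAzer, 2 h, room temperature, dark) in p53RE-bla cells treated 16 h at 37 C with compound, rat liver microsomes and NADPH, both 0.5 mg/mL final.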

[7] = p53 small molecule agonists, cell-based qHTS assay with human liver microsomes: qHTS cell viability counter screen (AID 1963579); further: nearly all actives have a fitted effect of over 45% in size
How it was run: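 Cells carrying the p53 response-element beta-lactamase reporter are treated for 16 h at 37 C with test compounds in the presence of human liver microsomes and NADPH (both 0.5 mg/mL final); ATP-based CellTiter-Glo luminescence then reports viability.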

[8] = p53 small molecule agonists, cell-based qHTS assay with rat liver microsomes: qHTS cell viability counter screen (AID 1963580); further: nearly all actives have a fitted effect of over 45% in size
How it was run: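 Intracellular ATP, by CellTiter-Glo luminescence, defines viability. HCT-116 p53RE-bla cells, 4,000 per well, were compound-treated in the presence of rat liver microsomes and NADPH for 16 h at 37 C.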

[9] = p53 small molecule agonists, cell-based qHTS assay: qHTS cell viability counter screen (AID 1963581); further: nearly all actives have a fitted effect of over 45% in size
How it was run: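 Following 5 h attachment, HCT-116 p53RE-bla cells took up compound for 16 h at 37 C; the reporter was read with B/G FRET substrate (2 h RT), and viability then via CellTiter-Glo ATP luminescence.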

[10] = p53 small molecule agonists, cell-based qHTS assay (AID 1963582; active means well fitted activation curve with a large enough effect in the signal ratio in the repeat runs, not every such curve was filed as active; the % refers to the signal ratio)
How it was run: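 In this cell-based concentration-response screen, a p53 response element drives beta-lactamase; cells received DMSO-borne compounds after 5 h culture and were incubated a further 16 h before FRET substrate development.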

[11] = biological target: 5-hydroxytryptamine receptor 2A (Homo sapiens) (UniProt P28223); assay: 5-hydroxytryptamine receptor 2A (HTR2A) small molecule antagonists, cell-based qHTS assay (AID 1963586); further: nearly all actives have a fitted effect of over 45% in size
Sequence of 5-hydroxytryptamine receptor 2A (Homo sapiens) (P28223 whole entry, looked up): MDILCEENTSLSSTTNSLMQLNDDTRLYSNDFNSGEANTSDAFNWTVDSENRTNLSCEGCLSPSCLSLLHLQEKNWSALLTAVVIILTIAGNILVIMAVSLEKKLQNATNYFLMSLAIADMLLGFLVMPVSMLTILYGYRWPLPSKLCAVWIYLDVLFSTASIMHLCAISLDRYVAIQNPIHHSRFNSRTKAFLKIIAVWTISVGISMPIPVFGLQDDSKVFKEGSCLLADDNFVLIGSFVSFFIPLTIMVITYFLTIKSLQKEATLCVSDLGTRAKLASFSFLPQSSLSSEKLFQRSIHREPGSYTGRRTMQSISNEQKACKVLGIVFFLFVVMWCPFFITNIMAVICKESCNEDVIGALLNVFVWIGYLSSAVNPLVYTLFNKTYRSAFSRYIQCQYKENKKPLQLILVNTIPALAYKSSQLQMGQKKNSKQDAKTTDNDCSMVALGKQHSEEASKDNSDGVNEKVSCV
How it was run: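 Antagonist-mode intracellular calcium assay: DOI (4 nM) added after 5 min compound pre-incubation at room temperature to dye-loaded HTR2A-CHO cells. Fluorescence followed for 3 min, sampled every second.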

[12] = biological target: 5-hydroxytryptamine receptor 2A (Homo sapiens) (UniProt P28223); assay: 5-hydroxytryptamine receptor 2A (HTR2A) small molecule agonists, cell-based qHTS assay (AID 1963587); further: nearly all actives have a fitted effect of over 30% in size
How it was run: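 Kinetic calcium-flux fluorescence (2 min, 1 sec intervals) after compound addition in agonist mode. HTR2A-CHO cells were cultured 18 h, then dye-loaded 1 h at 37 C.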

[13] = biological target: Muscarinic acetylcholine receptor M1 (Homo sapiens) (UniProt P11229); assay: Cholinergic receptor muscarinic 1 (CHRM1) small molecule antagonists, cell-based qHTS assay (AID 1963588); further: nearly all actives have a fitted effect of over 40% in size
Sequence of Muscarinic acetylcholine receptor M1 (Homo sapiens) (P11229 whole entry, looked up): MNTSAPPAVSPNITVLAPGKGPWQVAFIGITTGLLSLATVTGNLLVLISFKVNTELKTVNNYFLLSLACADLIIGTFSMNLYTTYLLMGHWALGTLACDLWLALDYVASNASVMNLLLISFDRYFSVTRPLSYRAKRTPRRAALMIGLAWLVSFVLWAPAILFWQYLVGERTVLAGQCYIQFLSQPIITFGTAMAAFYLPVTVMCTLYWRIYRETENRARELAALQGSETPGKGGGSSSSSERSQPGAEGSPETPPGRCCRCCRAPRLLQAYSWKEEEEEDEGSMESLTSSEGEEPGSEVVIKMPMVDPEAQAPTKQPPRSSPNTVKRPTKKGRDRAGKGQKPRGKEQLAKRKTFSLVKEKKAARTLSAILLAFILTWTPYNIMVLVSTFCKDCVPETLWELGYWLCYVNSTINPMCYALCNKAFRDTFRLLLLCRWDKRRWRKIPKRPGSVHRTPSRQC
How it was run: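 CHRM1-CHO calcium-flux assay, antagonist mode. Cells were seeded 18 h, dye-loaded 1 h at 37 C and given compound for 5 min at RT, then acetylcholine was added at 50nM. FDSS fluorescence was read 3 min; 15 concentrations, three runs.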

[14] = biological target: Muscarinic acetylcholine receptor M1 (Homo sapiens) (UniProt P11229); assay: Cholinergic receptor muscarinic 1 (CHRM1) small molecule agonists, cell-based qHTS assay (AID 1963589); further: nearly all actives have a fitted effect of over 35% in size
How it was run: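 Measures agonist-induced intracellular calcium rise. Stable human CHRM1 CHO line, 1 h dye load at 37 C, compounds from DMSO, kinetic fluorescence read.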

[15] = cAMP Responsive Elements (CRE) small molecule antagonists, cell-based qHTS assay (AID 1963591; active means well fitted inhibition curve with a large enough effect in the signal ratio in the repeat runs, not every such curve was filed as active; the % refers to the signal ratio)
How it was run: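 HEK293T cells carrying a CRE-driven beta-lactamase reporter receive compound and NKH477 (0.25 uM final) for 3 h. Fluorescence from LiveBLAzer B/G FRET substrate is read after 2 h at room temperature.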

[16] = biological target: Beta-2 adrenergic receptor (Homo sapiens) (UniProt P07550); assay: Adrenergic beta2 receptor (ADRB2) small molecule antagonists, cell-based qHTS assay (AID 1963592); further: series mostly up to about 92 µM; nearly all actives have a fitted effect of over 50% in size
Sequence of Beta-2 adrenergic receptor (Homo sapiens) (P07550 whole entry, looked up): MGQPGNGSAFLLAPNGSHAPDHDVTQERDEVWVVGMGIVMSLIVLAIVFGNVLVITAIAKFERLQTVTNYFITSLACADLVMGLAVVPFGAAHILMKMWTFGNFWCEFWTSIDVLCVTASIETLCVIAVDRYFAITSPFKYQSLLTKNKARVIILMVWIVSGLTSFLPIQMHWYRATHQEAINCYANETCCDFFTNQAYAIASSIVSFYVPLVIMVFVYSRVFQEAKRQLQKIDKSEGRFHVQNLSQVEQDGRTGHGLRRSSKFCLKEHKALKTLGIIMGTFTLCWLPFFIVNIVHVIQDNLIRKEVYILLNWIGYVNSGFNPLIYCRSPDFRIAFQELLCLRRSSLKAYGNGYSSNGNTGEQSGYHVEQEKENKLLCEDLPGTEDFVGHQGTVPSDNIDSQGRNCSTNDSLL
How it was run: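 Cells (CHO, stable ADRB2 overexpression) incubated 18-20hr at 37C; compounds added from DMSO; agonist mix (1nM isoproterenol, 100uM IBMX, 25uM Ro-20-1724) added; 0.5hr RT; d2-cAMP and anti-cAMP-cryptate added; 1hr RT; 665/615 nm read.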

[17] = biological target: D(2) dopamine receptor (Homo sapiens) (UniProt P14416); assay: Dopamine D2 receptor (DRD2) small molecule agonists, cell-based qHTS assay (AID 1963594); further: nearly all actives have a fitted effect of over 35% in size
Sequence of D(2) dopamine receptor (Homo sapiens) (P14416 whole entry, looked up): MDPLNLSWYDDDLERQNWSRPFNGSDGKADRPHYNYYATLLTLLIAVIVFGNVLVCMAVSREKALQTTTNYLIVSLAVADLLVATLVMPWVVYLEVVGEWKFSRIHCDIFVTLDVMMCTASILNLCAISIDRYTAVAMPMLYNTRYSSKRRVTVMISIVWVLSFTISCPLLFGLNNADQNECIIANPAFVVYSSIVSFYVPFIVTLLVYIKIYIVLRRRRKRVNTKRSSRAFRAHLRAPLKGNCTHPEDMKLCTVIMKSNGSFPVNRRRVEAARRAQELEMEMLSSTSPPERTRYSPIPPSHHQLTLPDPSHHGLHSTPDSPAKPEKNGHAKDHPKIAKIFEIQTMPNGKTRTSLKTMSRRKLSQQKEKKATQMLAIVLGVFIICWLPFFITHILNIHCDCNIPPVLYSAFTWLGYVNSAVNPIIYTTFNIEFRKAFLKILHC
How it was run: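 cAMP accumulation in DRD2-HEK293 cells measured by HTRF after 1 h detection; compounds added 10 min before NKH477 (200nM […]) forskolin-analogue stimulation, 30 min at room temperature, with Ro20-1724 present at 0.1 mM final.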

[18] = biological target: D(2) dopamine receptor (Homo sapiens) (UniProt P14416); assay: Dopamine D2 receptor (DRD2) small molecule antagonists, cell-based qHTS assay (AID 1963595; active means well fitted inhibition curve with a large enough effect in the signal ratio in the repeat runs, with a control signal flat; the % refers to the signal ratio)
How it was run: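 HTRF cAMP read-out at 665 and 620 nm emission (340 nm excitation). Antagonist mode: compounds were tested against 12 nM quinpirole in DRD2-HEK293 cells, with 200 nM NKH477 raising cAMP and 0.1 mM Ro20-1724 blocking its breakdown.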

[19] = cAMP Responsive Elements (CRE) small molecule agonists, cell-based qHTS assay (AID 1963590)
How it was run: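 A CRE-responsive beta-lactamase reporter in HEK 293T cells was used. Treatment ran 3 h at 37 C; detection used LiveBLAzer B/G FRET substrate for 2 h at room temperature.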

[20] = biological target: Beta-2 adrenergic receptor (Homo sapiens) (UniProt P07550); assay: Adrenergic beta2 receptor (ADRB2) small molecule agonists, cell-based qHTS assay (AID 1963593);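 further: CHO cells stably overexpressing human ADRB2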
How it was run: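 CHO cells stably over-expressing ADRB2 were plated overnight at 37C, then dosed with compounds plus a stimulation mix containing 100uM IBMX and 25uM Ro-20-1724 for 0.5hr at room temperature. cAMP was measured by HTRF competition, 1hr.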

Measured: Potency

O=c1c(O)c(O)c1=O
inactive: [1] | [2] | [3] | [4] | [5] | [6] | [7] | [8] | [9] | [10] | [11] | [12] | [13] | [14] | [15] | [16] | [17] | [18]

CC(CC(C)(C)C)CC(C)(C)CC(C)(C)C (centres undefined)
inactive: [1] | [2] | [3] | [4] | [5] | [6] | [7] | [8] | [9] | [10] | [11] | [12] | [13] | [14] | [19] | [16] | [17] | [18]

CCCCC(CC)(CO)CO
inactive: [1] | [2] | [3] | [4] | [5] | [6] | [7] | [8] | [9] | [10] | [11] | [12] | [13] | [14] | [19] | [15] | [16]

Cc1ccc(C(=O)c2ccccc2)cc1
inactive: [1] | [2] | [3] | [4] | [5] | [6] | [7] | [8] | [9] | [10] | [11] | [12] | [13] | [14] | [16] | [20] | [17] | [18]

CCc1cccc(C)c1N(C(=O)C(=O)O)C(C)COC (centres undefined)
inactive: [1] | [2] | [3] | [4] | [5] | [6] | [7] | [8] | [9] | [10] | [12] | [13] | [14] | [19] | [15] | [17] | [18]

CCCCCC(=O)OCCc1ccccc1
inactive: [1] | [2] | [3] | [4] | [5] | [6] | [7] | [8] | [9] | [10] | [11] | [12] | [13] | [14] | [19] | [15] | [16] | [18]

C=CCSCC1Nc2cc(Cl)c(S(N)(=O)=O)cc2S(=O)(=O)N1 (centres undefined)
inactive: [1] | [2] | [3] | [4] | [5] | [6] | [7] | [8] | [9] | [10] | [12] | [13] | [14] | [19] | [15] | [16] | [17] | [18]
